The structures appear in SMILES notation. Several values for one entry are separate records, joined by “and”; a condition that tells them apart may be missing. Identical values can stand only once. A number with no mark means an inactive call. Activity calls are given as the source filed them. Cut-off read from the data, not from the text of the source: active = inhibition above about 33%; inactive = the rest.

A word on the inhibition: it is the relative decrease from the control value, in per cent.

The test can be described thus: compounds suppressing VP16-driven luciferase signal – cell-based, luminescence, high throughput, counter-screen for LRH-1 inverse agonist project (AID 651615). To be noted: Gal4-VP16 luciferase reporter cells, at 3.6 µM, hits give high values.
As for `c1cc(CNc2ccc3c(c2)OCCO3)ccn1`, the inhibition is -8.35%.
For `Cc1nn(Cc2ccc(C(=O)Nc3nccs3)cc2)c(C)c1Cl` the value was 64.6% (active).
Regarding `CC1CN(S(=O)(=O)c2ccc(C(=O)NCCCn3ccnc3)cc2)CC(C)O1` (stereo not given), the inhibition is 81.1% (active).
Take `O=[N+]([O-])c1ccc(Sc2cccc[n+]2[O-])c2nonc12`: the inhibition was 98.9% (active).
For `O=C(NN=Cc1ccccc1O)NN=Cc1ccccc1O`, the inhibition was 81.8% (active).
For `NC(=S)NN=Cc1cc(-c2cccc(N)c2)ccn1` the value was 72.4% (active); for `Cc1ccc(-c2cc3cccc[n+]3cc2-c2ccc(C)cc2)cc1`, 79.4% (active).
Next, `Cc1cc(/C=N/n2cnnc2)c(C)n1-c1ccc(OCc2ccc(Cl)cc2Cl)cc1`: 62.3% (active); `OCC1OC(n2cnc3c(NCc4ccco4)ncnc32)C(O)C1O` (stereo not given): 67.7% (active).
For `CCC[N+]1(CC#CCC(c2ccccc2)c2ccccc2)CCCCC1` the value was 73.6% (active).
As for `O=C(N/N=C(\c1ccccc1)c1cccnc1)c1cccc(F)c1`, the inhibition was 58.5% (active).
For `COc1ccc(/C=C/c2cc(-c3ccc(C)cc3)o[n+]2C)cc1` the value was 83.6% (active).
With `CCN(CC)c1ccc(C(=C2C=CC(=[N+](CC)CC)C=C2)c2ccc(N(CC)CC)cc2)cc1`, the inhibition is 97.1% (active).
For `Cc1ccc(NCCN(C)C)c2c(=O)c3cc(O)ccc3sc12` the value was 55.7% (active).
Next, `Cc1cc(OCc2nc(N)nc(N)c2-c2ccc(Cl)c(Cl)c2)ccc1[N+](=O)[O-]`: 42% (active); `CCC(C)n1ncn(-c2ccc(N3CCN(c4ccc(O)cc4)CC3)cc2)c1=O` (stereo not given): 73.1% (active); `N=c1c2c(-c3ccccc3)c(-c3ccccc3)n(Cc3ccco3)c2ncn1CCO`: 74.8% (active).
Regarding `CCCC(=O)NC(c1ccc(Cl)cc1)c1ccc2cccnc2c1O` (stereo not given), the inhibition was 74.8% (active).
Next, `Cc1cc(C)cc(NS(=O)(=O)c2ccc3c(c2)c(=O)n(C)c(=O)n3C)c1`: 56.9% (active); `COc1ccc(OC)c(Cc2cnc3nc(N)nc(N)c3c2C)c1`: 43.9% (active); `COc1cccc(/C=N\NC(=O)c2ccc(Cn3cc(Br)c([N+](=O)[O-])n3)o2)c1O`: 73.2% (active).
For `NC1=C(Cl)C(=O)c2ccc(S(N)(=O)=O)cc2C1=O` the value was 95.8% (active).
Next, `O=C(/C=C/c1cccs1)NC(=S)NNC(=O)c1ccccc1O`: 86% (active); `CC(C)CC[n+]1ccccc1/C=C/c1ccc(N(C)C)cc1`: 87.1% (active); `CN(C)c1ncnc2c1nnn2C1OC(CO)C(O)C1O` (stereo not given): 88.8% (active).
In the case of `Cn1c2c(c(=O)n(C)c1=O)C(C(F)(F)F)(C(F)(F)F)N=C(c1ccc(Cl)cc1)N2`, the inhibition was 86.7% (active).
For `CCC(C)N(CC(=O)Nc1cccc(C)c1C)C(=O)CCl` (stereo not given) the value was 77.9% (active); for `COc1ccc(Cn2c(-c3ccc(C)cc3)c[n+]3ccccc23)cc1`, 74% (active); for `CCN1CCN(/C=N/c2nc3c(s2)CCCC3)CC1`, -69.9%.
Consider `Cc1ccc(O)c(N=Nc2nccs2)c1`, for which the inhibition is 62.3% (active).
For `Cc1cc(C(C)(C)C)cc(C)c1C[n+]1ccc2ccccc2c1` the value was 72.7% (active); for `CN(C)c1ccc(C=c2c3ccccc3n3c2c2c([n+]3C)CCCC2)cc1`, 94.7% (active).
For `CN(C(=O)OC(C)(C)C)c1ccc(-c2nc3ccccc3s2)cc1` the value was 78.5% (active); for `CC(NNC(=S)N1CCN(c2ccccn2)CC1)c1nccc2ccccc12` (stereo not given), 61% (active).
Next, `Cc1ccc(S(=O)(=O)N(C)C)cc1NC(=O)c1cncc(Br)c1`: 19.7%.
Consider `CCN1/C(=C/C(C)=C/c2sc3ccccc3[n+]2CC)Sc2ccccc21`, for which the inhibition is 88.1% (active) and 89.4% (active).
As for `CCOc1ccccc1O[C@H](c1ccccc1)[C@H]1CNCCO1`, the inhibition is 11.6%.
For `CN1OC[C@@H]2CN[C@H](c3ccc(-c4cc5ccccc5o4)cc3)C[C@@H]21` the value was 65.2% (active); for `CN(C)c1ccc(C=c2c3ccccc3n3c2cc(-c2ccccc2)[n+]3C)cc1`, 93.5% (active); for `CCCCCCCCCCn1ccc(=N)cc1`, 83.7% (active).
